Data taken from PubChem BioAssay (NCATS).
Inconclusive results are not listed. A number with no mark means an inactive call. Active and inactive are the calls of the source. The call rests on the fitted dose curve; in most records, active means well fitted activation curve with a large enough effect; inconclusive means small, poorly fitted or top-dose-only effect; inactive means no such curve, though single readings can be large or run the other way.
Potency means the concentration at half of the fitted maximal effect.

Each molecule was assayed against Cellular tumor antigen p53 (Homo sapiens) (UniProt P04637) (assay: Primary qHTS for small molecule compounds that upregulate eGFP-tagged delta133p53alpha (in N-terminal) cells. (AID 2060322; further: nearly all actives have a fitted effect of over 75% in size;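 on activation: cells pre-induced with doxycycline then dosed without doxycycline; series mostly up to about 56 µM; 0% = DMSO vehicle and 100% = reference activator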)). Details: NCI-H358 eGFP-delta133p53alpha fluorescence, 24 h; activation: hits give high values.
Sequence of Cellular tumor antigen p53 (Homo sapiens) (P04637 whole entry, looked up): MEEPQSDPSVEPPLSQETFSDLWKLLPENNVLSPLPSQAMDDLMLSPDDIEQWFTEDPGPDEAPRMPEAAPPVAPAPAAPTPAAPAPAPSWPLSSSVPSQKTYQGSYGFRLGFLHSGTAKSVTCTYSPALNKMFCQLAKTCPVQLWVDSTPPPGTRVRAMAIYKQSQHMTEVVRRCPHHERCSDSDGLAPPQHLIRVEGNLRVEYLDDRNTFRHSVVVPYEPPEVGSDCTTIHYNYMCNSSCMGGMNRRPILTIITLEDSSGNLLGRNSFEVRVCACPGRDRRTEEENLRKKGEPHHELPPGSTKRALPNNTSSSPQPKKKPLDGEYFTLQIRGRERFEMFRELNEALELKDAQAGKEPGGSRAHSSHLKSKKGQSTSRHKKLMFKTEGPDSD
Procedure, shortened: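 NCI-H358 cells pre-induced 24 h with 10 ng/ml doxycycline for eGFP-delta133p53alpha, plated dox-free and exposed 24 h at 37C to titrated compounds. Fixed, Hoechst-stained; gated GFP peak intensity by laser scanning cytometry, normalized to DMSO (0%) and 57.5 uM 5-azacytidine (100%).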
`C=C(C)C(=O)O[C@H]1[C@H]2C(=C)C(=O)O[C@@H]2C[C@@H](C)/C=C\C(=O)[C@](C)(O)[C@@H]1OC(C)=O` was tested, and the Potency was 4.65 µM (active). `CC(=O)OC12CC(C)C(O)C1/C=C(/COC1OC(CO)C(O)C(O)C1O)CCC1C(/C=C(\C)C2=O)C1(C)C` (stereo not given) showed an activation of -9.16%. For `CC1(C)CC[C@]2(C(=O)O[C@@H]3O[C@H](CO)[C@@H](O)[C@H](O)[C@H]3O)CC[C@]3(C)C(=CCC4[C@@]5(C)C[C@H](O)[C@H](O[C@@H]6O[C@H](C(=O)O)[C@@H](O)[C@H](O)[C@H]6O)[C@@](C)(CO)C5CC[C@]43C)C2C1` (stereo not given in full), the activation was -11.6%. With `CCN(Cc1cccnc1)C(=O)CN(c1ccc(OC)nc1)S(=O)(=O)c1ccccc1C` the activation was -3%. With `C=C1C[C@]23C[C@H]1CC[C@H]2[C@]1(C)CCC[C@@]2(CO)C(=O)O[C@H]([C@H]21)[C@@H]3O` the activation was -6.11%. For `COC(=O)C[C@H]1C(C)(C)[C@H](OC(C)=O)C2CC3=C4CC(=O)O[C@@H](c5ccoc5)[C@]4(C)CCC3[C@@]1(C)C2=O` (stereo not given in full), the activation was 2.68%. In the case of `C[C@H]1[C@H](C)CC[C@]2(C(=O)O[C@@H]3O[C@H](CO)[C@@H](O)[C@H](O)[C@H]3O)CC[C@]3(C(=O)O)C(=CCC4[C@@]5(C)CC[C@H](O[C@@H]6O[C@H](CO)[C@@H](O)[C@H](O)[C@H]6O)C(C)(C)C5CC[C@]43C)[C@H]12` (stereo not given in full), the activation is reported as 2.68%. With `OC[C@H]1O[C@@H](OCCc2ccccc2)[C@H](O[C@@H]2OC[C@@H](O)[C@H](O)[C@H]2O)[C@@H](O)[C@@H]1O` the activation was -11.5%. In the case of `NC(=O)C(O[C@@H]1O[C@H](CO[C@@H]2O[C@H](CO)[C@@H](O)[C@H](O)[C@H]2O)[C@@H](O)[C@H](O)[C@H]1O)c1ccccc1` (stereo not given in full), the activation is reported as -6.11%. Work on `NC(=O)[C@H]1CCCCc2c1[nH]c1ccc(Cl)cc21` yielded an activation of 15%. For `C=C1CC[C@@H]2[C@](C)(CO)[C@H](O)CC[C@@]2(C)[C@@H]1C/C=C1/C(=O)OCC1O` (stereo not given in full), the Potency was 23.9 µM (active). In the case of `CC1(C)CC=C(c2cnc3ccccc3c2)c2cc(C(=O)Nc3ccc(C(=O)O)cc3)ccc21`, the activation is reported as 3.34%. `CC(CCC1(O)OC2CC3C4CC=C5CC(O[C@@H]6O[C@H](CO)[C@@H](O[C@@H]7O[C@@H](C)[C@H](O)[C@@H](O)[C@H]7O)[C@H](O)[C@H]6O[C@@H]6O[C@@H](C)[C@H](O)[C@@H](O)[C@H]6O)CCC5(C)C4CCC3(C)C2C1C)CO[C@@H]1O[C@H](CO)[C@@H](O)[C@H](O)[C@H]1O` (stereo not given in full) showed an activation of 8.04%. `CCCCCOC(=O)Nc1nc(=O)n(C2O[C@H](C)[C@@H](O)[C@H]2O)cc1F` (stereo not given in full) showed an activation of -11.7%. `N#Cc1cnc2cnc(NCc3cccnc3)cc2c1Nc1ccc(F)c(Cl)c1` was tested, and the Potency was 2.69 µM (active). `CC1OC(O[C@H]2[C@@H](O)C[C@@]3(C)C([C@H](O)C[C@]4(C)C3CC=C3C5CC(C)(C)CC[C@]5(C(=O)OC5OC(CO)C(O)C(O)C5OC5OCC(OC6OCC(OC7OCC(O)C(O)C7O)C(O)C6O)C(OC6OCC(O)(CO)C6O)C5O)CC[C@]34C)[C@]2(C)CO)C(O)C(O)C1O` (stereo not given in full) was tested, and the activation was -6.11%. With `CN(C)CCn1cc(S(=O)(=O)c2cccc(F)c2)c2cccnc21` the activation was -7.16%. For `CCOC(=O)c1c(C)nn(-c2cccc([N+](=O)[O-])c2)c1C`, the activation was -9.67%. In the case of `CC(=O)OC1CC(C)(C(=O)O)CC2C3=CC(=O)C4C5(C)CCC(OC6OC(C(=O)O)C(O)C(O)C6OC6OC(C(=O)O)C(O)C(O)C6O)C(C)(C)C5CCC4(C)C3(C)CCC12C` (stereo not given), the activation is reported as -4.46%. `C/C(=C/CO)CC[C@H]1[C@]2(C)C[C@H](O)CC(C)(C)[C@H]2CC[C@]1(C)O` showed an activation of -9.92%. `O=C(O)CC(CCc1ccccc1)OC1OC(CO)C(O)C(O)C1O` (stereo not given) gave an activation of 3.57%. `COC1CCCC/C(C)=C/C2C=C(C)C(C)C3C(CC(C)C)NC(=O)C23C(=O)C1` (stereo not given) showed an activation of -5.34%. `CC1=C[C@H](O)[C@H]2C(C)(C)CCC[C@]2(C)[C@@]1(O)CO` was tested, and the activation was -2.68%. `CC/C=C\CC1C(=O)C=CC1(CCCCC1CCC(=O)O1)OC(C)=O` (stereo not given) showed an activation of 9.92%. With `C[C@]12C[C@@H](O)[C@@H]3C[C@@]1(O[C@@H]1O[C@H](CO)[C@@H](O)[C@H](O)[C@H]1O)[C@]3(COC(=O)c1ccccc1)C(=O)O2` the activation was 25.9%.
